One assay relates to KB-3-1. The assay can be described thus: Cytotoxic Profiling of Annotated Libraries Using Quantitative High-Throughput Screening (AID 1296008). For max response: % is set by controls: 0 for no effect and ±100 for the full control effect. Note: potency is the fitted concentration of half-maximal effect. Conditions: Five cell lines viability, CellTiter-Glo ATP luminescence, 48-72 h; max response: active compounds read low. The essentials:
(§1)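 Compounds were pin-transferred onto cells and incubated 48 or 72 hr at 37 degree Celsius, 95% humidity. CellTiter-Glo was added, plates sat 10 min at room temperature, then ATP-coupled luminescence was imaged as the viability read-out.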
(In general: In ATP-based viability assays light output follows the ATP content of the culture.)

A further assay deals with NIH3T3. Described as above. Conditions: Five cell lines viability, CellTiter-Glo ATP luminescence, 48-72 h; max response: active compounds read low. The essentials:
as §1

Another assay deals with CRL-7250. The assay can be described thus: qHTS assay to identify novel small-molecules to repurpose for Merkel cell carcinoma treatment (AID 1296009). Particulars: MCC and control cell lines, CellTiter-Glo viability, 72 h; at 44.8 µM (top of the series) unless noted. An outline of the steps:
(§2)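 Cells exposed to NPC (8-point) and MIPE (11-point) compound dilutions for 72 hr at 37 degree celsius; viability read by CellTiter-Glo luminescence, normalized to no-cell and DMSO in-plate controls.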
(In general: In qHTS, concentration-response curves come from the screen itself.)

The subject of a further assay is HACAT. Described as above. Conditions: MCC and control cell lines, CellTiter-Glo viability, 72 h; at 44.8 µM (top of the series) unless noted. An outline of the steps: as §2
The next assay concerns HEK293T. The assay is described as above. Conditions: MCC and control cell lines, CellTiter-Glo viability, 72 h; at 44.8 µM (top of the series) unless noted. An outline of the steps:
as §2

Several values for one entry are separate records, joined by “and”; a condition that tells them apart may be missing. Identical values can stand only once. Records with an inconclusive call do not appear. Unmarked numbers belong to inactive results. Activity calls are given as the source filed them. Calls come from the whole dose curve; as a rule, active = well fitted inhibition curve with a large enough effect; inconclusive = small, poorly fitted or top-dose-only effect; inactive = flat fitted curve, though single readings scatter.
Note: nearly all actives have a fitted effect of over 60% in size.

Consider `CCC1NC(=O)C2C(Cl)C(Cl)CN2C(=O)C(C(C)O)NC(=O)CC(c2ccccc2)NC(=O)C(CO)NC1=O` (stereo not drawn), for which the result in the assay on KB-3-1 and in the assay with NIH3T3 was inactive.
With `Cc1cc(C(=O)CN2CCCC2)c(C)n1-c1ccc(F)cc1`, the max response in the assay with KB-3-1 was 2.15% and -9.06%; in the assay with NIH3T3 it was 1.34% and -18.5%.
Regarding `CN1[C@@H]2CC[C@H]1CC(OC(=O)C1C=Nc3ccccc31)C2` (stereo partly drawn), the max response in the assay on KB-3-1 was 7.85%. Besides, the compound was classed as inactive in the assay with NIH3T3.
Consider `CC12CCC3C(CCC4(O)CC(O)CCC34C=O)C1(O)CCC2C1=CC(=O)OC1` (stereo not drawn), for which, in the assay with KB-3-1, the Potency was 1160 nM (active). In the assay on NIH3T3, the compound was called inactive.
For `CC(CCc1ccc(O)cc1)O[C@@H]1O[C@H](CO[C@H]2OC[C@](O)(CO)[C@H]2O)[C@@H](O)[C@H](O)[C@H]1O` (stereo partly drawn), the max response in the assay with KB-3-1 was 6.77%; with NIH3T3 it was 3.14%. The outcome with CRL-7250, in the assay on HACAT and in the assay with HEK293T was “inactive [at 17.4 µM]” throughout.
As to `CC(C)[C@@H](CN1CC[C@@](C)(c2cccc(O)c2)[C@@H](C)C1)NC(=O)[C@H]1Cc2ccc(O)cc2CN1`, the max response with KB-3-1 was 4.16%. Also, the call in the assay with NIH3T3, in the assay with CRL-7250 and in the assay on HACAT was inactive.
For the compound `COC1C(O)C(OC2CCC3(C=O)C(CCC4C3CCC3(C)C(C5=CC(=O)OC5)CCC43O)C2)OC(C)C1OC1OC(CO)C(O)C(O)C1O` (stereo not drawn), in the assay on KB-3-1, the Potency was 485 nM (active). In addition, the compound was classed as inactive with NIH3T3.
On the same counts, the results for `COC1CC(O[C@H]2CC[C@]3(C=O)C4CC[C@]5(C)[C@@H](C6=CC(=O)OC6)CC[C@]5(O)[C@@H]4CC[C@]3(O)C2)OC(C)C1O[C@@H]1O[C@H](CO)[C@@H](O)[C@H](O)[C@H]1O` (stereo partly drawn) are 273 nM (active) and “inactive”.
In the case of `Cc1cccc(NC(=O)N[C@@H]2N=C(c3ccccc3)c3ccccc3N(C)C2=O)c1`, the max response in the assay on KB-3-1 was 9%. The compound was classed as inactive in the assay on NIH3T3, in the assay with CRL-7250 and with HACAT.
With `S=C(S)N1CCNCC1`, the max response in the assay on KB-3-1 was 7.2%.
For `COc1cc(CCNCc2ccccc2O)c(OC)cc1C#N`, the compound was classed as inactive in the assay on KB-3-1, with CRL-7250 and in the assay on HACAT. Besides, the max response in the assay with NIH3T3 was 4.5%.
For `O=C1C[C@@H]2OCC=C3CN4CC[C@]56c7ccccc7N1[C@H]5[C@H]2[C@H]3C[C@H]46`, the max response was -9.91% in the assay with KB-3-1 and 3.86% with NIH3T3. Also, the outcome in the assay with KB-3-1, in the assay with CRL-7250 and with HACAT was inactive.
For `CC[C@H]1CN2CC[C@H]1C[C@@H]2[C@@H](O)c1ccnc2ccc(OC)cc12`, in the assay on KB-3-1, the max response was 5.11%. Further, the compound was classed as inactive with NIH3T3, in the assay with CRL-7250, with HACAT and in the assay on HEK293T.
`C#CC(C)(O)CC` (stereo not drawn): the max response in the assay with KB-3-1 was -2.82%.
In the case of `COC(=O)C1(C)CCC(O)C2(C)c3cc(O)c(C(C)C)cc3C(O)C(OC(C)=O)C12` (stereo not drawn), in the assay on KB-3-1, the outcome was inactive. The max response in the assay with NIH3T3 was 3.45%. Further, the outcome in the assay on CRL-7250 and in the assay on HACAT was “inactive [at 17.4 µM]” in each case.
For `CN[C@H]1[C@H](O)[C@H](O[C@@H]2[C@@H](O)[C@H](O[C@H]3O[C@H]([C@H](C)O)[C@@H](O)[C@H](O)[C@H]3N)[C@@H](N)C[C@H]2N)OC[C@@]1(C)O`, the values for the max response in the assay on KB-3-1 and with NIH3T3 were 3.55% and 4.53%, respectively. Moreover, the call in the assay with CRL-7250 and with HACAT was inactive.
On to `CCc1[nH]c2ccc(OC)cc2c1CCN(C)C`, for which the max response in the assay on KB-3-1 is -6.67%. Moreover, the result in the assay with NIH3T3 was inactive.
In the case of `CC(C)(C)c1cc(C(C)(C)C)c2c(c1)C(O)(C(F)(F)F)C(=O)O2` (stereo not drawn), the compound was classed as inactive in the assay on KB-3-1, in the assay on NIH3T3, with CRL-7250 and in the assay on HACAT.
Turning to `C/C=C(\C)C(=O)OC1CC2C(CC=C3CC(OC4CC(OC)C(OC5CC(OC)C(OC6OC(C)C(OC7OC(CO)C(O)C(O)C7O)C(OC)C6O)C(C)O5)C(C)O4)CCC32C)C2(O)CCC(C(C)=O)C12C` (stereo not drawn), in the assay on KB-3-1, the result was inactive. Moreover, in the assay with NIH3T3, the max response is -0.91%. In addition, the outcome in the assay with CRL-7250 and with HACAT was “inactive [at 9.27 µM]” in each case.
As for `COC(=O)[C@@]12C(=O)C(C)C(=O)[C@]1(C)C(C)=C[C@H]1[C@]3(C=O)CC[C@H](OC(C)=O)C(C)(C)[C@H]3CC[C@@]12C` (stereo partly drawn), the max response in the assay with KB-3-1 was 6.62%; with NIH3T3, 3.28%. Besides, the outcome with CRL-7250, in the assay on HACAT and in the assay with HEK293T was “inactive [at 17.4 µM]” throughout.
Consider `C=C[C@H]1CN2CC[C@H]1C[C@@H]2[C@@H](O)c1ccnc2ccccc12`, for which the max response is 5.41% and -18.8% in the assay with KB-3-1; -3.21% in the assay with NIH3T3.
As for `COC1CC(=O)C23C(=O)NC(CC(C)C)C2C(C)=C(C)C(OO)C3/C=C(\C)CCC(O)C1O` (stereo not drawn), the result with KB-3-1 and with NIH3T3 was inactive. The outcome in the assay on CRL-7250 and in the assay with HACAT was “inactive [at 17.4 µM]” in each case.
With `CN1CCCC1CCOC(c1cc2nccc(C(=O)O)c2[nH]1)c1ccccc1Cl` (stereo not drawn), in the assay with KB-3-1, the max response is 7.27%. In addition, the result in the assay with NIH3T3 and in the assay with CRL-7250 was inactive.
As for `Cn1ncnc1COc1nn2c(-c3c(F)cccc3F)nnc2cc1C1CCC1`, the compound was called inactive with KB-3-1, in the assay with CRL-7250, with HACAT and in the assay with HEK293T. The max response in the assay with NIH3T3 is 2.04%.

The values are drawn from PubChem BioAssay (NCATS).
